In ChEMBL document CHEMBL1157539, “Thousands of chemical starting points for antimalarial lead identification” (Nature, 2010):

Columns and labels:
Assay type in all cases: functional
Plasmodium falciparum [1] = experiment: GSK_TCMDC: Inhibition of Plasmodium falciparum 3D7 in whole red blood cells, using parasite LDH activity as an index of growth. Test compounds present at 2uM
Plasmodium falciparum [2] = experiment: GSK_TCMDC: Inhibition of Plasmodium falciparum Dd2 in whole red blood cells, using parasite LDH activity as an index of growth. Test compounds present at 2uM
HepG2 = experiment: GSK_TCMDC: Percent inhibition of human HepG2 cell line. Test compounds present at 10uM.

SMILES | Inhibition (Plasmodium falciparum [1]) | Inhibition (Plasmodium falciparum [2]) | Inhibition (HepG2)
Cn1cc(-c2ccnc3[nH]c(-c4cccc(CNC5CCC(O)CC5)c4)cc23)cn1.O=C(O)C(F)(F)F (stereo not drawn) | 95% | 82% | 48%
COC(=O)c1ccc2nc(-c3cc(-c4cccc(-c5ccccc5)c4)cnc3N)[nH]c2c1 | 100% | 61% | 25%
O=C(Nc1ccccc1F)N(CCCn1ccnc1)Cc1csc(-c2ccc(CNCc3ccccc3)cc2)n1.O=C(O)C(F)(F)F | 93% | 26% | 24%
Cc1nc(NC(=N)N)nc2ccc(C(C)(C)C)cc12.Cl | 96% | 91% | 4%
Cc1cc(N[C@@H](Cc2ccccc2)C(=O)Nc2ccccc2)nc(NCCc2cccnc2)n1.O=C(O)C(F)(F)F | 95% | 57% | 32%
O=C(NCCc1ccccc1)N(Cc1ccccc1-c1ccc(CNCCc2ccccc2)cc1)C1CCN(Cc2ccccc2)CC1.O=C(O)C(F)(F)F | 97% | 91% | 99%
O=C(N[C@H]1CCN(Cc2ccc(OCCN3CCCC3)c3ccccc23)C1)c1ccc(Cl)c(Cl)c1.O=C(O)C(F)(F)F | 100% | 51% | 90%
Cc1cc(NC(=O)c2cccs2)ccc1OC1CCN(Cc2ccc(C#N)cc2)C1.O=C(O)C(F)(F)F (stereo not drawn) | 82% | 61% | 13%
CCCCc1ccc(C(=O)NC2CCN(C[C@H](O)c3ccnc4ccc(OC)cc34)CC2)cc1 | 91% | 22% | 24%
COc1ccc2nccc(N3CCN(CCNCc4ccc5c(n4)NC(=O)CO5)CC3)c2c1.Cl | 92% | 5% | 18%
COc1ccc(OC)c(C=NNc2nc3ccccc3[nH]2)c1 | 99% | 28% | 0%
FC(F)(F)Oc1ccc(Nc2cc(-c3ccncc3)nc(-c3cccnc3)n2)cc1 | 94% | 52% | 24%
C[C@H](Cc1ccc(C[C@@H](C)NC[C@H](O)c2cccc(Cl)c2)cc1)NC[C@H](O)COc1ccccc1.Cl | 96% | 60% | 99%
Cc1noc(C)c1-c1cccc(CNCc2cccc(-c3ccc(-c4nc5cccc(C)c5[nH]4)cc3)c2)c1.O=C(O)C(F)(F)F | 100% | 69% | 24%
CN1CCC(N2CCN(Cc3cccc(-c4ccc(-c5nc6cc(F)ccc6[nH]5)cc4)c3)CC2)CC1.O=C(O)C(F)(F)F | 100% | 100% | 92%
Cc1cc(N)nc2ccc(-c3ccc(CCN)cc3)cc12 | 100% | 48% | 31%
O=C(Cc1ccccc1)NC(c1ccc(Cl)cc1)c1ccc2cccnc2c1O (stereo not drawn) | 93% | 64% | 50%
CCOC(=O)c1ccc(OCc2ccc(-c3ccccc3)cc2)cc1 | 96% | 0% | 18%
Cc1cccc(CNc2nc(C)cc(N[C@@H](Cc3ccccc3)C(=O)NCc3cccc(F)c3)n2)c1.O=C(O)C(F)(F)F | 100% | 82% | 39%
Br.CC1(C)NC(N)=NC(=N)N1OCc1cccs1 | 93% | 0% | 60%
FC(F)(F)c1ccc2[nH]c(-c3ccc(-c4ccc(CNCCN5CCNCC5)cc4)cc3)nc2c1.O=C(O)C(F)(F)F | 92% | 74% | 13%

SMILES | Inhibition (Plasmodium falciparum [1]) | Inhibition (Plasmodium falciparum [2]) | Inhibition (HepG2)
N#Cc1cnc(Nc2ccc(Oc3ccccc3)cc2)nc1Nc1cccc(S(N)(=O)=O)c1 | 96% | 86% | 74%
Cc1nn(CC(O)Cn2c3ccc(Br)cc3c3cc(Br)ccc32)c(C)c1Br (stereo not drawn) | 98% | 81% | 4%
NC1CCN(c2nc(NCCc3ccc(O)cc3)nc(NCc3ccccc3-c3ccccc3)n2)CC1.O=C(O)C(F)(F)F | 99% | 32% | 14%
Cn1cnc2c(SCc3ccccc3OCc3ccccc3)ncnc21 | 86% | 34% | 6%
O=C(O)C(F)(F)F.OCCN1CCN(Cc2ccc(-c3cccc(-c4nc5ccccc5[nH]4)c3)cc2)CC1 | 96% | 16% | 32%
Cl.N#Cc1ccc2c(c1)CCN(CCC1CCC(NC(=O)/C=C/c3ccc4[nH]ccc4c3)CC1)CC2 (stereo not drawn) | 93% | 27% | 2%
Cc1noc(C)c1-c1ccc2c(Nc3ccccc3C(C)(C)C)c(C(=O)NC3CCCC3)cnc2c1.Cl | 93% | 79% | 27%
COc1ccc(-c2ccc(NC(=O)c3cccc(Cl)c3)cc2)cc1CN(C)CCO.O=C(O)C(F)(F)F | 89% | 52% | 39%
Cn1nccc1C(=O)NCCNCc1cccc(-c2cccc(-c3nc4cc(C(F)(F)F)ccc4[nH]3)c2)c1.O=C(O)C(F)(F)F | 100% | 99% | 39%
CCCOC(=O)C1=C(C)NC2=C(C(=O)CC(c3ccc(OC)c(OC)c3)C2)C1c1cccc(O)c1 (stereo not drawn) | 100% | 99% | 0%
O=C1NC(C(=O)Nc2ccccc2)C(c2ccccc2)S1 (stereo not drawn) | 95% | 99% | 0%
Cc1ccc2[nH]ncc2c1N(CC1CCCCC1)c1ccnc(Nc2ccc(OCC(O)CN3CC=CCC3)cc2)n1.O=CO (stereo not drawn) | 100% | 79% | 29%
O=C(Nc1ccc(Cl)cc1C(=O)Nc1cccc(F)c1)c1ccc([N+](=O)[O-])cc1 | 89% | 54% | 10%
CO/C(=C\C=C\c1cc2cc(Cl)c(Cl)cc2[nH]1)C(=O)NCCCN1CCN(Cc2ccccc2)CC1 | 94% | 65% | 45%
CN1CCN(c2ccnc3cc4c(cc23)N(Cc2ccccc2)CC4)CC1 | 94% | 27% | 0%
Cc1ccc2c(c1)c(-c1ccccc1)c(-c1ccccc1)n2CC(O)CN1CCN(CC=Cc2ccccc2)CC1 (stereo not drawn) | 98% | 98% | 0%
Cc1ccc(NC(=O)c2ccc(NCCCN(C)Cc3ccccc3)c([N+](=O)[O-])c2)cc1F | 100% | 61% | 12%
Cc1nc(C(C)Nc2nncc(-c3ccc(Cl)cc3)n2)cs1 (stereo not drawn) | 91% | 55% | 0%
Cc1cc(-c2ccc3c(c2)CCN(CCC2CCC(NC(=O)/C=C/c4ccccc4F)CC2)CC3)on1.Cl (stereo not drawn) | 94% | 13% | 26%
O=C(CSc1nnc(-c2ccccc2Br)[nH]1)c1c[nH]c2ccccc12 | 100% | 95% | 7%
NC1CCCN(Cc2cccc(-c3cccc(-c4nc5ccccc5[nH]4)c3)c2)C1.O=C(O)C(F)(F)F (stereo not drawn) | 100% | 61% | 24%

SMILES | Inhibition (Plasmodium falciparum [1]) | Inhibition (Plasmodium falciparum [2]) | Inhibition (HepG2)
N=c1c2nc(-c3c(F)cccc3Cl)[nH]c(=O)c2[nH]c(=O)n1-c1ccccc1 | 95% | 0% | 52%
Cc1ccc(C(=O)Nc2ccc(Nc3ccnc4cc(-c5ccccn5)ccc34)cc2O)cc1.Cl | 100% | 100% | 100%
O=CO.Oc1ccccc1CNCc1ccc(-c2cnc(N3CCCC(c4ccccc4)C3)nc2)cc1 (stereo not drawn) | 99% | 84% | 6%
Cc1ccccc1C1CCN(C2CCC(NC(=O)c3cc(-c4ccc(Cl)cc4)cs3)CC2)CC1 (stereo not drawn) | 100% | 100% | 99%
CC(=O)c1ccc(NC(=O)CSc2nc(-c3ccccc3Cl)ns2)cc1 | 89% | 72% | 0%
O=C(C=Cc1ccccc1)Nc1ccc(C#CC=Cc2ccc(NC(=O)C=Cc3ccccc3)cc2)cc1 | 100% | 3% | 26%
CCCc1cc(Cc2cnc(N)nc2N)ccc1OCCCCCC(=O)OCC | 97% | 1% | 0%
CN(C)c1ccc(CN2CCC(NC(=O)c3ccc(-c4ccccc4Cl)s3)CC2)cc1.O=C(O)C(F)(F)F | 82% | 27% | 35%
Cc1cc(N2CC=CCC2)nc(NC(=N)Nc2ccc(Cl)cc2)n1 | 100% | 78% | 0%
CO/C(=C\C=C\c1cc2cc(Cl)c(Cl)cc2[nH]1)C(=O)NC1CC2CCC(C1)N2C.Cl (stereo not drawn) | 88% | 23% | 46%
Fc1cccc(Cn2ncc3cc(Nc4ncnc5sc(C#Cc6ncc[nH]6)cc45)ccc32)c1 | 100% | 30% | 31%
O=C(Nc1ccc(Oc2ccccc2)cc1)N(Cc1ccc(-c2cccc(CN3CCNCC3)c2)cc1)C1CCN(Cc2ccccc2)CC1.O=C(O)C(F)(F)F | 93% | 53% | 10%
COc1ccc(-c2ccc(NC(=O)c3ccc(C#N)cc3)cc2)cc1CNC(C)C.O=C(O)C(F)(F)F | 100% | 38% | 19%
O=C(Nc1cccc(-c2ccc(NCCCN3CCCC3)nc2)c1)c1ccccc1 | 100% | 21% | 22%
O=C(NCCCCCN1CCC(c2c[nH]c3ccccc23)CC1)Nc1ccc(Cl)c(Cl)c1 | 92% | 0% | 42%
CCOc1ccc(C(=O)Nc2cc(Br)c3c(c2)CNCC3)cc1C(F)(F)F.Cl | 98% | 22% | 15%
COc1ccc(C=C2SC(=O)N=C2Nc2ccccc2)c(OC)c1 | 91% | 89% | 51%
OC(Cn1ccnc1)(c1ccc(Cl)cc1Cl)C1CCCCC1 (stereo not drawn) | 98% | 58% | 7%
COCCNCc1cccc(-c2cc3nccc(Nc4ccc(Oc5ccccc5)cc4)c3cc2Cl)c1 | 99% | 99% | 0%
